For some of these results: Entries with a potency or affinity are not part of this list. The source made the active and inactive calls. Unless noted, the rule behind the calls is not given here.
Legend:
[1] = antimalarial activity against Dd2 strain (AID 2302;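 active = growth inhibition above 50% at the single 2 µM test dose, taken to imply half-maximal potency below 2 µM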;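 note: 0% = DMSO untreated growth and 100% = chloroquine plus artemisinin killed control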); details: P. falciparum Dd2 in RBCs, LDH growth readout, 72 h; at 2 µM; hits give high values
[2] = HepG2 cytotoxicity, primary screen, cytotoxicity control for P. falciparum antimalarial project, cell-based, ATP luminescence (AID 2303;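 active = inhibition above 50%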;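 note: 0% = DMSO wells and 100% = digitonin-killed cells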); details: HepG2 viability, 24-48 h, at 10 µM, hits give high values
[3] = molecular target: L-lactate dehydrogenase (Plasmodium falciparum (isolate CDC / Honduras)) (UniProt Q27743); assay: PfLDH activity inhibition – cell lysate, 3D7 strain, counter-screen for P. falciparum growth inhibition project (AID 2304);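 note: 0% = vehicle and 100% = reference inhibitor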; details: P. falciparum 3D7 crude extract, LDH APAD/NBT absorbance; at 2 µM; hits give high values
[4] = inhibition of 3D7 malaria parasite growth – strain 3D7 (AID 2306);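 note: 0% = DMSO wells and 100% = chloroquine plus artemisinin control wells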; details: P. falciparum 3D7 erythrocytic growth, LDH absorbance, 72 h; at 2 µM; hits give high values
[5] = molecular target: Plasmodium falciparum protein kinase 6 (PK6, PF3D7_1337100) (UniProt Q8IDW1); assay: PfPK6 kinase inhibitors, biochemical, TCAMS library (AID 1159586); details: recombinant PfPK6, Kinase-Glo ATP depletion luminescence
[6] = molecular target: Protein kinase 7 (PK7), Plasmodium falciparum 3D7 (PF3D7_0213400) (UniProt Q7YTF7); assay: inhibition of Plasmodium PK7 catalytic activity – biochemical, TCAMS antimalarial set, Kinase-Glo luminescence (AID 1159587); details: recombinant PfPK7, Kinase-Glo ATP depletion luminescence
[7] = molecular target: Calcium-dependent protein kinase 4 (Plasmodium falciparum (isolate 3D7)) (UniProt Q8IBS5); assay: PfCDPK4 kinase inhibitors, biochemical, TCAMS library (AID 1159588; cut-off not given, nearly all actives have IC50 up to about 0.91 µM); details: recombinant PfCDPK4, Kinase-Glo ATP depletion luminescence
Sequence of Calcium-dependent protein kinase 4 (Plasmodium falciparum (isolate 3D7)) (Q8IBS5 whole entry, looked up): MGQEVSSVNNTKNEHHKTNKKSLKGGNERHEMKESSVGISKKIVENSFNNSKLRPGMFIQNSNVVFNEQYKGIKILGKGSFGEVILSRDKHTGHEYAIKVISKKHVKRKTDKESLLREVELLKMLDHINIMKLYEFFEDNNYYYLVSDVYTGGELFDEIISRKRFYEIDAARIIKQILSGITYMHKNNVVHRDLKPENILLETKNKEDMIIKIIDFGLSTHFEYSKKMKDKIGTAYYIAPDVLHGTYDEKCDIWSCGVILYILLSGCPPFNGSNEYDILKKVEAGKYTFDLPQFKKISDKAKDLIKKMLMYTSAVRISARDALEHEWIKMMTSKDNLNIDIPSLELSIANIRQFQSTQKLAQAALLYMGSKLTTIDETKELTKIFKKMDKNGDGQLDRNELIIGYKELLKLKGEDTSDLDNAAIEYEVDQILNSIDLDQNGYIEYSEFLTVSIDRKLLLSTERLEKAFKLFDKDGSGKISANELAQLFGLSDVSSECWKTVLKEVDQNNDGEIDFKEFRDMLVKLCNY

Sequence of Protein kinase 7 (PK7), Plasmodium falciparum 3D7 (PF3D7_0213400) (Q7YTF7 1-343): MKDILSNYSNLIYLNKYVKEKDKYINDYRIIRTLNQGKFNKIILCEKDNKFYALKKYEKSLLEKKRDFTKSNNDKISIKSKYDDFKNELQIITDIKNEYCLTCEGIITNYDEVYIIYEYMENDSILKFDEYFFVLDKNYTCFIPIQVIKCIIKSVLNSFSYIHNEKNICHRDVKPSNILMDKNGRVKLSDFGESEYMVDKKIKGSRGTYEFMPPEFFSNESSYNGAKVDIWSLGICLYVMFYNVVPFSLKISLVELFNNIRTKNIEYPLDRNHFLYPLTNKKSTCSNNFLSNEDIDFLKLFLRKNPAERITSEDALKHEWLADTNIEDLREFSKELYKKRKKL
Sequence of L-lactate dehydrogenase (Plasmodium falciparum (isolate CDC / Honduras)) (Q27743 whole entry, looked up): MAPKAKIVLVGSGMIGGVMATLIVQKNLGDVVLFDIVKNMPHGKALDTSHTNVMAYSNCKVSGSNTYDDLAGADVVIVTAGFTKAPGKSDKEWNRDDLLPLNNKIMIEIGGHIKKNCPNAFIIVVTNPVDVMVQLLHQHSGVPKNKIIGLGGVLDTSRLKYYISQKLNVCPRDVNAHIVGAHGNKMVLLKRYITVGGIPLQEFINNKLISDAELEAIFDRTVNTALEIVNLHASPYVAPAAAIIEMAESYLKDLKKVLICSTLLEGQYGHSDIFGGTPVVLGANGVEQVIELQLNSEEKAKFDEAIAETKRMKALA
Sequence of Plasmodium falciparum protein kinase 6 (PK6, PF3D7_1337100) (Q8IDW1 1-305): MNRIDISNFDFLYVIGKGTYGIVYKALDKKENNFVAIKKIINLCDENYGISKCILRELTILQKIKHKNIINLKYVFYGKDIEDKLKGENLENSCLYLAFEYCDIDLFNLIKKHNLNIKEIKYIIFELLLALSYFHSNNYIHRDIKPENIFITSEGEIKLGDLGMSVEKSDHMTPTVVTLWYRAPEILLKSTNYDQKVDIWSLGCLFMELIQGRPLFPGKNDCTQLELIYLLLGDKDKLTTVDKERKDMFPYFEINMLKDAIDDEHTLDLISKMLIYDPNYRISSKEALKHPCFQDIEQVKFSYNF

Cc1cc(F)ccc1-c1nc(Nc2ccncc2)c2ccn(C)c2n1
active: growth inhibition [4] 89%
inactive: growth inhibition [1] 8% | inhibition [2] 9% | inhibition [3] 5% | outcome [5] | outcome [6] | outcome [7]

CC(C)(CNC(=O)C1CCN(Cc2ccc(Cl)cc2)CC1)c1nc(-c2ccc(Cl)c(O)c2)c(-c2ccncc2)[nH]1
active: growth inhibition [1] 83% | growth inhibition [4] 100%
inactive: inhibition [2] 36% | inhibition [3] -6% | outcome [5] | outcome [6] | outcome [7]

CC(C)(CNCc1ccc(C(F)(F)F)cc1)c1nc(-c2ccc(Cl)c(O)c2)c(-c2ccnc(N)n2)[nH]1
inactive: growth inhibition [1] 37% | inhibition [2] 32% | inhibition [3] -2% | outcome [5] | outcome [6] | outcome [7]
active: growth inhibition [4] 101%

CC(C)(CNCc1ccc(OC(F)(F)F)cc1)c1nc(-c2ccc(Cl)c(O)c2)c(-c2ccncc2)[nH]1
active: growth inhibition [1] 99% | growth inhibition [4] 102%
inactive: inhibition [2] 38% | inhibition [3] -2% | outcome [5] | outcome [6] | outcome [7]

Nc1ncc(-c2cn[nH]c2)cc1-c1nc2ncc(Cl)cc2[nH]1
active: growth inhibition [1] 70% | growth inhibition [4] 100%
inactive: inhibition [2] 40% | inhibition [3] 1% | outcome [5] | outcome [6] | outcome [7]

CS(=O)(=O)c1cccc(-c2cnc3[nH]cc(-c4cccc(CCN)c4)c3c2)c1
active: growth inhibition [1] 74% | growth inhibition [4] 99%
inactive: inhibition [2] -12% | inhibition [3] -5% | outcome [5] | outcome [6] | outcome [7]

COc1cccc(CNCC(C)(C)c2nc(-c3ccc(Cl)c(O)c3)c(-c3ccncc3)[nH]2)c1
active: growth inhibition [1] 98% | inhibition [2] 74% | growth inhibition [4] 101%
inactive: inhibition [3] -9% | outcome [5] | outcome [6] | outcome [7]

CC(C)(CNCc1ccccc1)c1nc(-c2ccc(Cl)c(O)c2)c(-c2ccncc2)[nH]1
inactive: inhibition [3] -2% | outcome [5] | outcome [6] | outcome [7]
active: growth inhibition [1] 99% | inhibition [2] 77% | growth inhibition [4] 101%

CN(C(=O)c1cc2c(-c3cncnc3)cccc2[nH]1)c1ccccc1
inactive: inhibition [2] 1% | inhibition [3] 0% | outcome [5] | outcome [6] | outcome [7]
active: growth inhibition [1] 99% | growth inhibition [4] 92%

CCCN1CCN(CCNC(=O)c2cccc(Nc3nccc(Nc4ccc(Oc5ccccc5)cc4)n3)c2)CC1
inactive: inhibition [3] -7% | outcome [5] | outcome [6] | outcome [7]
active: growth inhibition [1] 96% | inhibition [2] 56% | growth inhibition [4] 99%

Cc1nnc(-c2cccc(Nc3ccnc4cc(-c5nccs5)ccc34)c2)o1
active: growth inhibition [1] 89% | growth inhibition [4] 95%
inactive: inhibition [2] 38% | inhibition [3] -2% | outcome [5] | outcome [6] | outcome [7]

Cc1ccc(Nc2nc3cc(N(C)c4ccnc(Nc5cccc(CCS(C)(=O)=O)c5)n4)ccc3n2C)cc1
inactive: inhibition [3] 4% | outcome [5] | outcome [6] | outcome [7]
active: growth inhibition [1] 73% | inhibition [2] 78% | growth inhibition [4] 99%

CS(=O)(=O)Nc1cccc(-c2cnc3[nH]cc(-c4ccc(CN)cc4)c3c2)c1
inactive: inhibition [2] 27% | inhibition [3] 2% | outcome [5] | outcome [6] | outcome [7]
active: growth inhibition [1] 95% | growth inhibition [4] 98%

Oc1cc(Nc2ccnc3cc(I)ccc23)c(F)cc1Cl
active: growth inhibition [1] 77% | growth inhibition [4] 92%
inactive: inhibition [2] -3% | inhibition [3] -3% | outcome [5] | outcome [6] | outcome [7]

CN1CCN(Cc2ccc(-c3ccc4c(Nc5ccc(Cl)cc5F)ccnc4c3)o2)CC1
inactive: inhibition [2] 47% | inhibition [3] -3% | outcome [5] | outcome [6] | outcome [7]
active: growth inhibition [1] 100% | growth inhibition [4] 102%

O=C(NCCN1CCC(c2ccncc2)CC1)c1cccc(Nc2nccc(Nc3ccc(Oc4ccccc4)cc3)n2)c1
active: growth inhibition [1] 91% | inhibition [2] 60% | growth inhibition [4] 101%
inactive: inhibition [3] -3% | outcome [5] | outcome [6] | outcome [7]

CN(C)CCOc1ccc(-c2cc(-c3ccc(Cl)c(O)c3)c(-c3ccnc(N)n3)o2)cc1
active: growth inhibition [1] 95% | growth inhibition [4] 100%
inactive: inhibition [2] 43% | inhibition [3] 2% | outcome [5] | outcome [6] | outcome [7]

CC(C)(NCc1ncc[nH]1)c1nc(-c2ccc(Cl)c(O)c2)c(-c2ccncc2)[nH]1
active: growth inhibition [1] 97% | growth inhibition [4] 95%
inactive: inhibition [2] 42% | inhibition [3] 3% | outcome [5] | outcome [6] | outcome [7]

CC(C)(CNC(=O)C1CCN(Cc2ccoc2)CC1)c1nc(-c2ccc(Cl)c(O)c2)c(-c2ccncc2)[nH]1
active: growth inhibition [1] 66% | growth inhibition [4] 93%
inactive: inhibition [2] -12% | inhibition [3] -2% | outcome [5] | outcome [6] | outcome [7]

CC(C)(CNCc1ccc(F)c(F)c1)c1nc(-c2ccc(Cl)c(O)c2)c(-c2ccnc(N)n2)[nH]1
active: growth inhibition [1] 79% | growth inhibition [4] 99%
inactive: inhibition [2] 41% | inhibition [3] -4% | outcome [5] | outcome [6] | outcome [7]

CCOC(=O)c1cccc(NC(=O)Nc2cccc(-c3ncc(OCCCN)c4c3nc(-c3nonc3N)n4CC)c2)c1
active: growth inhibition [1] 98% | growth inhibition [4] 100%
inactive: inhibition [2] 16% | inhibition [3] 2% | outcome [5] | outcome [6] | outcome [7]

COCCNCc1ncsc1-c1ccc2c(Nc3cc(O)c(Cl)cc3F)ccnc2c1
inactive: inhibition [2] 0% | inhibition [3] -5% | outcome [5] | outcome [6] | outcome [7]
active: growth inhibition [1] 92% | growth inhibition [4] 101%

CN1CCN(Cc2cccc(-c3ccc4c(Nc5cc(O)c(Cl)cc5F)ccnc4c3)c2)CC1
inactive: inhibition [2] -1% | inhibition [3] 4% | outcome [5] | outcome [6] | outcome [7]
active: growth inhibition [1] 100% | growth inhibition [4] 102%

CS(=O)(=O)Cc1ccc(Nc2nccc(-c3c(-c4cccc(NC(=O)c5c(F)cccc5F)c4)nn4ncccc34)n2)cc1
inactive: inhibition [3] 1% | outcome [5] | outcome [6] | outcome [7]
active: growth inhibition [1] 93% | inhibition [2] 86% | growth inhibition [4] 97%

Nc1ncc(-c2cn[nH]c2)cc1-c1nc2ccc(F)cc2[nH]1
active: growth inhibition [1] 53% | growth inhibition [4] 101%
inactive: inhibition [2] 38% | inhibition [3] -3% | outcome [5] | outcome [6] | outcome [7]

CC(C)(CNCc1ccc(Cl)cc1)c1nc(-c2ccc(Cl)c(O)c2)c(-c2ccncc2)[nH]1
active: growth inhibition [1] 98% | inhibition [2] 86% | growth inhibition [4] 101%
inactive: inhibition [3] 5% | outcome [5] | outcome [6] | outcome [7]

O=C(NCCCN1CCCCC1)c1ccc(Nc2nccc(Nc3ccc(Oc4ccccc4)cc3)n2)cc1
inactive: inhibition [2] 30% | inhibition [3] -3% | outcome [5] | outcome [6] | outcome [7]
active: growth inhibition [1] 61% | growth inhibition [4] 100%

Oc1cccc(-c2cnc3ccc(NCc4ccc(F)cc4)nn23)c1
inactive: inhibition [2] -5% | inhibition [3] 2% | outcome [5] | outcome [6] | outcome [7]
active: growth inhibition [1] 66% | growth inhibition [4] 91%

CC(C)(CNC(=O)[C@@H]1CCCCN1)c1nc(-c2ccc(Cl)c(O)c2)c(-c2ccncc2)[nH]1
inactive: inhibition [2] -8% | inhibition [3] -10% | outcome [5] | outcome [6] | outcome [7]
active: growth inhibition [1] 96% | growth inhibition [4] 97%

CC(C)(CNC(=O)C1CCN(CCOCc2ccccc2)CC1)c1nc(-c2ccc(Cl)c(O)c2)c(-c2ccncc2)[nH]1
inactive: growth inhibition [1] 18% | inhibition [2] 11% | inhibition [3] -14% | outcome [5] | outcome [6] | outcome [7]
active: growth inhibition [4] 101%

COCCNCc1cccc(-c2ccc3c(Nc4ccc(Oc5cccnc5)cc4)ccnc3c2)c1
active: growth inhibition [1] 99% | inhibition [2] 58% | growth inhibition [4] 100%
inactive: inhibition [3] -5% | outcome [5] | outcome [6] | outcome [7]

CN(C)CCN(C)Cc1nc(-c2ccc3c(Nc4ccc(Oc5ccccc5)cc4)ccnc3c2)cs1
active: growth inhibition [1] 100% | growth inhibition [4] 100%
inactive: inhibition [2] 27% | inhibition [3] -3% | outcome [5] | outcome [6] | outcome [7]

COc1ccc(-c2cnc3[nH]cc(-c4ccncc4)c3c2)cc1OC
inactive: inhibition [3] -2% | outcome [5] | outcome [6] | outcome [7]
active: growth inhibition [1] 97% | inhibition [2] 52% | growth inhibition [4] 98%

Cc1cccc2[nH]c(-c3cc(-c4cn[nH]c4)cnc3N)nc12
inactive: inhibition [2] 37% | inhibition [3] 0% | outcome [5] | outcome [6] | outcome [7]
active: growth inhibition [1] 93% | growth inhibition [4] 101%

COc1cc(-c2nc(C(C)(C)CN)[nH]c2-c2ccncc2)ccc1Br
inactive: inhibition [2] 17% | inhibition [3] 1% | outcome [5] | outcome [6] | outcome [7]
active: growth inhibition [1] 95% | growth inhibition [4] 97%

Cn1c(Nc2cc(C(C)(C)C)on2)nc2cc(Nc3ccnc(Nc4cccc(CS(C)(=O)=O)c4)n3)ccc21
active: growth inhibition [1] 94% | inhibition [2] 63% | growth inhibition [4] 99%
inactive: inhibition [3] -4% | outcome [5] | outcome [6] | outcome [7]

CN(C)CCNCc1ccc(-c2ccc3c(Nc4ccc(Cl)cc4F)ccnc3c2)o1
inactive: inhibition [2] 14% | inhibition [3] -4% | outcome [5] | outcome [6] | outcome [7]
active: growth inhibition [1] 100% | growth inhibition [4] 99%

c1cncc(Oc2ccc(Nc3ccnc4cc(-c5cccc(CNCCN6CCOCC6)c5)ccc34)cc2)c1
inactive: inhibition [2] 14% | inhibition [3] 4% | outcome [5] | outcome [6] | outcome [7]
active: growth inhibition [1] 99% | growth inhibition [4] 101%

CN(C)CCNCc1nc(-c2ccc3c(Nc4ccc(Oc5ccccc5)cc4)ccnc3c2)cs1
inactive: inhibition [2] 8% | inhibition [3] 6% | outcome [5] | outcome [6] | outcome [7]
active: growth inhibition [1] 100% | growth inhibition [4] 101%

Oc1cccc(Nc2ccnc3cc(-c4nccs4)ccc23)c1
active: growth inhibition [4] 98%
inactive: inhibition [2] -10% | inhibition [3] -7% | outcome [5] | outcome [6] | outcome [7]

O=C(NCCN1CCCCC1)c1cccc(Nc2nccc(Nc3ccc(Oc4ccccc4)cc3)n2)c1
inactive: inhibition [3] -2% | outcome [5] | outcome [6] | outcome [7]
active: growth inhibition [1] 86% | inhibition [2] 50% | growth inhibition [4] 99%

Reference: PubChem BioAssay
